Rows were chosen to be rich in hits. Some 7.5% of all compounds tested hit in one or more screens of this group.
FLuc modulator = qHTS profiling assay for firefly luciferase inhibitor/activator using purifed enzyme and Km concentrations of substrates (counterscreen for miR-21 project); Luciferin 4-monooxygenase (Photinus pyralis), P08659; purified FLuc, Km substrates, luminescence inhibition; Potency, µM (titrated, usually from 57.5 µM), for inactives: top-dose activity change, negative = inhibition, most hits filed as inhibitors; actives 6.9% (n = 360,000);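 note: plate controls were vehicle for no effect and reference inhibitor for full effect; nearly all actives have a fitted effect of over 55% in size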
Target sequence (P08659 whole entry, looked up): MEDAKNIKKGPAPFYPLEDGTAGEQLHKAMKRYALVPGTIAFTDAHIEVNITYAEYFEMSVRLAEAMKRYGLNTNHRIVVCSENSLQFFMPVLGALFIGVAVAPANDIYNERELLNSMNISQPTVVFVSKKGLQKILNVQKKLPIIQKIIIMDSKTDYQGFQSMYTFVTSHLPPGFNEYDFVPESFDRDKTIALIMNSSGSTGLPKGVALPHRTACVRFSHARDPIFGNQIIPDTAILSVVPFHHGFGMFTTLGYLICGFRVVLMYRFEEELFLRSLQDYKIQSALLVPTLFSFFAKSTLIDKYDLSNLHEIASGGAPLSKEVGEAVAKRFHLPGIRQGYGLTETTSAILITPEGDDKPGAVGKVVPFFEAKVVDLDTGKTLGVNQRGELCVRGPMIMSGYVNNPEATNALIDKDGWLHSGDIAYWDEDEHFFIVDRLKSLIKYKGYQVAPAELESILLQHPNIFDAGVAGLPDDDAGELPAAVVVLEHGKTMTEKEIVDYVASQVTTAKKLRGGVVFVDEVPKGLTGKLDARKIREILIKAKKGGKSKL
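Biochemical qHTS of compounds, final roughly 60 µM downward over six points, against 10 nM purified firefly luciferase using Km concentrations of substrates (10 uM D-luciferin, 10 uM ATP) in Tris acetate pH 7.5 buffer; luminescence output.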
ELG1 genotox = qHTS screen for small molecules that induce genotoxicity in human embryonic kidney (HEK293T) cells expressing luciferase-tagged ELG1 | actives 1.3% (n = 330,000) | AID 504466, 2011 | HEK293T ELG1-luciferase reporter, luminescence, 16 h | Potency, µM (highest dose often 46 µM), inactives show at the top dose activity change, positive = activation, actives largely listed as activators; note: % of control where 0% means no effect; nearly all actives have a fitted effect of over 60% in size
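Step 1: seed 2,000 HEK293T ELG1-luciferase cells per well. Step 2: add compound or DMSO, incubate 16 hr at 37 °C. Step 3: ONE-Glo, 30 min at room temperature, read luminescence.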
SMN2 splice enh = qHTS Assay for Enhancers of SMN2 Splice Variant Expression; HEK293 SMN2-luciferase splicing reporter, luminescence, 30-36 h; Potency, µM (top dose mostly 46.1 µM), for inactives: at the top dose activity change, positive = activation, usual class: activators; actives 2.8% (n = 210,000); note: % of control where 0% means no effect; nearly all actives have a fitted effect of over 55% in size
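HEK293 cells carry an SMN2 […]–luciferase reporter in which exon 7 inclusion puts luciferase in frame. Cells were plated 10-12 h before compound addition, then incubated 30-36 h at 37C. ONE-Glo luminescence was read; sodium butyrate at 4.5 mM final served as control.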
Rab9 promoter act = qHTS Assay for Rab9 Promoter Activators | Huh7 Rab9 promoter-luciferase reporter, luminescence, 24 h | Potency, µM (top dose mostly 9.22 µM), for the others: top-dose activation, negative = inhibition, hits mostly activators | actives 2.8% (n = 320,000) | AID 485297, 2010; note: % of control where 0% means no effect; nearly all actives have a fitted effect of over 60% in size
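Luciferase signal after 10 min detection reagent at ambient indicates Rab9 promoter upregulation; stably transfected Huh7 cells were treated 24 h with compound in DMSO at 37 °C, 5% CO2.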
NPC1 prom act = qHTS Assay for NPC1 Promoter Activators | Huh7 NPC1 promoter luciferase reporter, 24 h | AID 485313, 2010 | Potency, µM (highest dose often 9.22 µM), for the others: at the top dose activation, actives largely listed as activators | actives 2.4% (n = 320,000); note: % of control where 0% means no effect; nearly all actives have a fitted effect of over 60% in size
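Quantitative HTS used a cell-based reporter: Huh7 cells stably bearing the NPC1 promoter upstream of luciferase were treated with compounds for 24 h, and promoter activation was read as luminescence.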
Active calls of the source: *; ? = inconclusive; . = no result given; [ ] = dose if it differs, or a comment. Calls come from the whole dose curve; as a rule, active = well fitted curve in the direction sought with a large enough effect; inconclusive = small, poorly fitted or top-dose-only effect, or another doubt; inactive = no such curve, though single readings can be large; an effect the other way counts as inactive or inconclusive. Potency is the fitted concentration of half-maximal effect.

SMILES	FLuc modulator	ELG1 genotox	SMN2 splice enh	Rab9 promoter act	NPC1 prom act
CCC(C(=O)NCCc1ccccc1)n1nc(C)c2sc3ccccc3c2c1=O (stereo not drawn)	19µM*	.	.	.	.
COC(=O)c1ccc(C(NC(=O)OCc2ccccc2)/C(=C/[C@@H](C)C(=O)NCc2cc(C)n(C)n2)c2cccnc2)cc1 (stereo partly drawn)	.	.	-10%	.	.
O=c1/c(=C/c2ccc(O)cc2)sc2n1CCCN=2	9.5µM*	?	.	2.8µM*	1%
Cc1ccc(C(=O)N2CCN(c3ccc(NC(=O)c4ccc(Br)o4)cc3)CC2)cc1	2%	-26%	-87%	-2%	-5%
COc1ccc(-c2cc(C(=O)Nc3cccnc3)no2)cc1OC	19µM*	?	3%	?	2.2µM*
CC(=O)N1CCN(c2ccc(NC(=O)c3ccccc3Cl)cc2)CC1	-4%	1%	.	2%	1%
N/C(=N\OC(=O)c1ccc(F)cc1)c1nonc1N	1.5µM*	4%	11%	-8%	-2%
O=C(Nc1nnc(-c2ccco2)s1)c1ccccc1	3µM*	1.2µM*	2µM*	0.4µM*	0.79µM*
COc1ccccc1-c1nc2s/c(=C\c3cccs3)c(=O)n2n1	?	-3%	26%	3%	1%
O=C(O)CCc1ccc(S(=O)(=O)Nc2ccccc2C(=O)NCCc2ccccc2)cc1	19µM*	?	.	3.2µM*	2.2µM*
O=C(CNc1ccc2ccccc2c1)N/N=C/c1ccncc1	?	-1%	.	1%	0%
COC(=O)c1cc(OC)c(OC)cc1NC(=O)c1cccc(OC)c1OC	-4%	-5%	-14%	-8%	3%
Cn1c(CCNC(=O)c2ccco2)nc2cc(NC(=O)c3ccccc3)ccc21	17µM*	15%	.	?	?
O=C(CCl)N(C/C=C/c1ccccc1)c1ccc2c(c1)OCCO2	24µM*	11%	-16%	-45%	-38%
CN=c1scc(C)n1/N=C/c1ccc(O)cc1O	0.43µM*	?	4.5µM*	0.71µM*	0.45µM*
O=C(/C=C/c1cccs1)Nc1ccncc1	13µM*	18%	15%	27%	16%
Cc1ccc(-c2nnc(Nc3ccc(Cl)c(Cl)c3)c3ccccc23)cc1S(=O)(=O)NCCO	?	.	-4%	.	.
Cc1c(-c2nc(-c3ccccc3)no2)nnn1-c1cccc(C(F)(F)F)c1	-2%	.	.	.	.
CCCCN(C(=O)C1=CC=CN2CCS(=O)(=O)N=C12)c1ccccc1	-3%	1%	.	0%	18%
COc1ccc(NC(=O)CSc2ncccn2)cc1S(=O)(=O)N1CCCCC1	3%	-1%	.	-4%	-3%
Brc1cccc2sc(N3CCCC3)nc12	?	10%	-18%	26%	6%
c1ccc(CCc2nc3ccccc3[nH]2)cc1	17µM*	?	.	?	?
O=C(Nc1ccn(Cc2ccccc2F)n1)c1ccc(COc2cccc(Br)c2)cc1	6.7µM*	?	?	1.8µM*	1.6µM*
O=C(Nc1onc2c1CCCC2)c1ccccc1	4.8µM*	.	?	.	.
CC(=O)Nc1ccc2nc(-c3ccncc3)[nH]c2c1	-19%	13%	8%	0%	4%
SMILES	FLuc modulator	ELG1 genotox	SMN2 splice enh	Rab9 promoter act	NPC1 prom act
O=C(Cc1ccccc1)N/N=C/c1ccccc1F	-18%	11%	18%	0%	10%
CCN(C(C)=O)c1nnc(CSc2nc3ccccc3s2)s1	?	8.2µM*	-20%	?	?
O=C(Nc1ccccc1C(=O)O)c1cccc(C(=O)Nc2ccccc2C(=O)O)c1	19µM*	-16%	.	1%	0%
COc1cc(/C=N/NC(=O)c2cccc(C(=O)N/N=C/c3ccc(O)c(OC)c3)n2)ccc1O	0.85µM*	0%	.	-5%[1.84 µM]	-7%
O=C(O)c1ccc(NC(=O)c2ccc3c(c2)C(=O)N(c2ccccc2)C3=O)cc1	15µM*	3%	.	0%	-2%
Cc1cnc(NC(=O)Cc2ccccc2Cl)s1	4%	8%	.	3%	-2%

Compound activity (PubChem BioAssay)
